Only some compounds are listed: those with a hit (about 6% of all), similar ones and a draw of the others.
DRD3 antagonist – D3 dopamine receptor (human) antagonism. D3R cells, DiscoveRx beta-arrestin luminescence, antagonist mode; stronger effect = lower value. AID 652054. P35462. max response, negative = inhibition, %. 360,000 compounds, 2.5% hits; in the data active = max response below about -50%; also: % is scaled to controls: 0 for no effect and ±100 for the full control effect
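Cells plated overnight at 1500 cells/well, then exposed to library compounds with dopamine controls for 90 minutes at 37 degrees C. DiscoveRx reagent added for 30–60 minutes at room temperature; luminescence read, quantitative HTS format.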
DRD3 agonist – activates the human D3 dopamine receptor; 410,000 compounds, 0.58% hits; AID 652048; max activation, %; P35462; D3R DiscoveRx beta-arrestin cells, luminescence, 90 min; in the data active = max activation above about 30%; also: 0% is about no effect
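Agonist mode: compounds and dopamine controls were applied to plated cells for 90 min at 37 degrees C after an overnight attachment at 1500 cells/well. Luminescent read-out followed 30 - 60 minutes at room temperature with DiscoveRx detection reagent.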
D1 antag – human D1 dopamine receptor antagonism; 360,000 compounds, 3.2% hits; P21728; HEK293 TREx D1 cells, calcium flux, dopamine EC80; stronger effect = lower value; activity change, negative = inhibition, % at 10 µM; AID 504652; in the data active = activity change below about -30%; also: % is scaled to controls: 0 for no effect and ±100 for the full control effect
Target sequence (P21728 whole entry, looked up): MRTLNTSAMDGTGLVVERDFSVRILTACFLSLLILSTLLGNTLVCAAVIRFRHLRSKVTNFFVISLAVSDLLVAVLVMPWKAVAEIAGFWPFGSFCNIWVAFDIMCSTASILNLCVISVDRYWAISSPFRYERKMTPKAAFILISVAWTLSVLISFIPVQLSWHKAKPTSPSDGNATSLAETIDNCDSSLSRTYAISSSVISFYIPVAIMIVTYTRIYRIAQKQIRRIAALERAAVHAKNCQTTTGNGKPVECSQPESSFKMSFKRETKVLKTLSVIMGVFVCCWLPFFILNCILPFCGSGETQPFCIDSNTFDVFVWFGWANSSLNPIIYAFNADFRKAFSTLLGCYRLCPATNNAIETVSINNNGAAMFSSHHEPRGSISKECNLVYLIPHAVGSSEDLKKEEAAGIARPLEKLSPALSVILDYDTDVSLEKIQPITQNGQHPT
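Calcium flux readout: force-coupled, inducible Hek293 Trex D1 line, cells induced overnight at 30 C with tetracycline, dye-loaded 30–90 min at RT. Antagonism scored against EC80 dopamine challenge given 180 s after compound.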
D1 agonist – agonists of human D1 dopamine receptor. activation, % at 2 µM. AID 504660. HEK293 T-REx D1 cells, calcium flux, agonist mode. P21728. 360,000 compounds, 1% hits; in the data active = activation above about 30%; also: 0% is about no effect
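Agonism was scored from calcium flux recorded over 180 s (1 read/s) after pintool compound addition, following a 10-cycle baseline. Cells were inducible force-coupled HEK293 TREx D1, plated overnight at 30 C and loaded with no-wash calcium dye.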
D1 PAM – enhances dopamine response at the human D1 receptor | P21728 | HEK293 TREx D1 cells, calcium flux, dopamine EC20 potentiation | potentiation, % at 10 µM | 360,000 compounds, 0.036% hits | AID 504651; in the data active = potentiation above about 30%; also: 0% is about no effect
The depositor's hits bear a star; . = no result given.

SMILES	DRD3 antagonist	DRD3 agonist	D1 antag	D1 agonist	D1 PAM
Cc1ccc(CNC(=O)C2CCCN(S(=O)(=O)c3cn(C)cn3)C2)cc1 (centres undefined)	.	10	-6	-2	-1
COc1ccccc1NC(=O)c1ccc(-c2nc(COc3ccc(C)cc3)c(C)o2)cc1	.	13	8	9	-2
O=C1CC(NNC(=O)c2ccc(Br)cc2)C(=O)N1 (centres undefined)	-3	-9	-19	3	-4
CN(C)CCN(Cc1ccccc1)C(=O)c1[nH]c(C(F)(F)F)nc1-c1ccccc1	0	39*	.	.	.
COc1ccccc1Cc1noc(COc2cccc(C)c2C)n1	10	-11	-78*	14	-6
CCOC(=O)c1c(C)[nH]c(C(=O)N(C)Cc2cccc(OC)c2OC)c1C	-2	-9	2	38*	-7
O=C(NCC1COc2ccccc2O1)c1cccc(S(=O)(=O)N2CCOCC2)c1 (centres undefined)	-61*	1	1	2	-8
CC(C)COc1ccc(C(=O)Nc2onc3c2CCCC3)cc1	.	-9	-45*	10	-1
CCN1CCCC1CNC(=O)c1cc(OC)c(OC)c(OC)c1 (centres undefined)	-61*	-1	0	2	7
Cc1cc(C)nc(Nc2nc3ccccc3o2)n1	-18	-15	-31*	5	-14
CCS(=O)(=O)c1ncc(Cl)c(C(=O)Nc2c(C(=O)c3ccc(C)cc3)oc3ccccc23)n1	.	0	-27	-1	0
N#Cc1ccccc1NC(=O)C(=O)NCC(c1ccc2c(c1)OCO2)N1CCOCC1 (centres undefined)	.	-12	-10	1	-2
Cc1ccc(-c2nnc(Nc3ccc(F)cc3)c3ccccc23)cc1S(=O)(=O)NC(C)C	.	3	-34*	-1	-3
Cc1ccc(S(=O)(=O)n2nc(-c3ccco3)nc2NCc2ccc(N(C)C)cc2)cc1	.	-15	-8	0	-2
COc1ccc(C(=O)NCC(C)(C)SCc2c(C)cc(C)cc2C)cc1	11	18	-61*	56*	7
Cc1nnc(SCC(=O)c2cc(C)n(-c3c(C)n(C)n(-c4ccccc4)c3=O)c2C)s1	15	4	5	3	-4
CCc1ccc(N2CCN(CCNC(=O)Nc3ccc(OC)cc3)CC2)cc1	8	1	3	2	16
CCOc1ccc(S(=O)(=O)Nc2ccc3c(c2)N(C(C)=O)CCC3)cc1	.	7	-32*	7	-1
Cc1nn(-c2ccc(N3CCCCC3)nn2)c(C)c1CCC(=O)NCc1ccc(Cl)cc1	.	-12	-15	6	-3
COc1ccc(C(=O)N2CCCC(N3CCN(c4ccccc4F)CC3)C2)c(OC)n1 (centres undefined)	-20	38*	-16	6	2
COc1cccc(NC(=O)c2oc3ccccc3c2NC(C)=O)c1	-55*	-33	-12	4	-8
COc1ccc(-c2cn3c(n2)sc2cc(C(=O)Nc4cccc(SC)c4)ccc23)cc1	.	77*	0	1	-1
Cn1c(-c2ccccc2)cnc1SCC(=O)N1CCCc2ccccc21	12	-6	2	8	2
CCOc1ccc(NC(=O)CC2C(=O)N(c3ccc(F)cc3)C(=O)N2Cc2ccc(OC)c(OC)c2)cc1 (centres undefined)	.	6	-16	-1	-3
CCCCOc1ccc(-c2cc(C(F)(F)F)c(C#N)c(SCC(=O)O)n2)cc1	-14	0	-3	68*	-6
SMILES	DRD3 antagonist	DRD3 agonist	D1 antag	D1 agonist	D1 PAM
Cc1ccc(NC(=O)Cn2cc(S(=O)(=O)Cc3ccc(F)cc3)c3ccccc32)cc1Cl	.	-3	-6	3	8
C=CCOc1ccc(C2C(C(=O)c3cccs3)=C(O)C(=O)N2c2nnc(C)s2)cc1 (centres undefined)	-63*	-13	.	.	.
Cc1ccc(-n2c3nc(=O)n(C)c(=O)c-3cc3c(Cl)cccc32)c(C)c1	.	-3	4	-2	-1
Cn1cnnc1SCC(=O)Nc1ccccc1	22	10	4	2	-1
COc1cc2c(c(OC)c1)C(c1cccc(F)c1F)CC(=O)N2 (centres undefined)	.	5	-18	0	0
Cc1ccc(S(=O)(=O)NCCC(=O)N2CCCCC2)cc1	.	.	3	-1	0
Cc1cc2nc(C)c(=O)n(C)c2cc1C	5	6	-38*	-1	-8
O=C(Nc1cccc(OCc2cc(=O)n3c4c(sc3n2)CCCC4)c1)c1ccc(F)cc1	.	-3	-31*	-1	-6
Cc1ccc(S(=O)(=O)n2c3ccc(F)cc3c3nc(C)sc32)cc1	.	.	-31*	2	-4
N#CC1=C(N)OC2=C(CC/C2=C\c2ccccc2Cl)C1c1ccccc1Cl (centres undefined)	0	-1	1	35*	-6
O=C(Cc1ccccc1)N/N=C/c1ccc(-c2ccc([N+](=O)[O-])cc2)o1	3	1	-54*	5	-9
COCC1CCN(C(=O)c2cc(COc3ccc4ncccc4c3)on2)CC1	3	11	-23	14	-3
O=C(NCCc1ccccc1)c1ccc(CS(=O)(=O)c2ccc(Br)cc2)o1	2	2	16	5	1
CCOC(=O)C1=C(Cc2ccc(F)cc2)C(=O)c2ccccc2C1=O	-100*	-26	-5	13	-2
S=C(NCCc1ccccc1)NC1CCC(NC(=S)NCCc2ccccc2)CC1 (centres undefined)	-6	4	7	5	7
O=C(c1cc(-c2ccncc2)nc2ccc(Cl)cc12)N1CCN(Cc2ccc3c(c2)OCO3)CC1	21	2	1	3	-7
Cc1c(C(=O)Nc2cccc(C(F)(F)F)c2)oc2ccc3c(c12)C(=O)CC(C)(C)O3	.	5	-15	3	-2
CCOC(=O)CSc1ncnc2c1sc1nc(N3CCOCC3)c3c(c12)CCCC3	-4	61*	-17	4	6
COc1ccccc1N1CCN(CC(O)COc2c(OC)cccc2OC)CC1 (centres undefined)	-99*	-7	-19	2	-9
Cc1cccc(NC(=S)NC2CCN(Cc3ccccc3)CC2)c1C	-53*	-1	-8	7	-2
Cc1cccc(CNC(=O)C2CCN(c3nn4cc(-c5ccc(F)cc5)nc4s3)CC2)c1	.	5	9	-2	-2
CC(=O)c1cc(F)c(N2CCN(C(=O)Cc3ccccc3)CC2)cc1C	34	7	4	-1	-7
Cc1ccc(CCNC(=O)c2sc3ncccc3c2-n2c(C)ccc2C)cc1	.	-10	9	9	0
CCCN(C(=O)c1cc2c(s1)-c1ccccc1SC2)c1ccccc1F	.	-5	43	7	1
Cc1ccc(CN2CCN(CC(=O)NCc3ccccc3Cl)C2=O)cc1	.	0	-1	-2	0
O=C(Nc1ccc(Cl)cc1)Nc1nnc(SCc2ccc(Cl)cc2)s1	3	-1	-3	0	-9

Compound activity: PubChem BioAssay, National Center for Advancing Translational Sciences (NCATS)
